The source of these data is PubChem BioAssay (NCI).

Where “and” joins values, the source holds several entries; their conditions need not be identical. Equal entries are not always repeated. The panel holds about 83,000 compounds, 20% with a hit somewhere; the sample as a whole holds those more often.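 Testing used 96-well plates and a 48-hour single-concentration exposure. Example: -40 means 40% of the starting cells died.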 Unmarked numbers belong to inactive results. Calls of active or inactive are those of the source. The calls were made as follows: active = growth percent below 10; inactive = the rest.

Test systems include NCI-H23 lung; NCI-H226 lung; NCI-H322M lung; HOP-62 NSCLC; NCI-H460 lung; HOP-92 NSCLC; NCI-H522 lung; A549/ATCC NSCLC; 786-0 renal; COLO 205 colon.
What all share (experiment): NCI-60 one-dose screen, 48 h (100 = growth as untreated, 0 = no growth, -100 = all killed)
Common to all, as to details: 10 µM unless noted

Take `Cc1nnc([S-])o1.[Au+].c1ccc([PH+](c2ccccc2)c2ccccc2)cc1`: the growth with NCI-H23 lung is 61.5%; in the test on NCI-H226 lung, 114%; with NCI-H322M lung, 88.4%; in the test with HOP-62 NSCLC, 121%; in the test on NCI-H460 lung, 86%; in the test with HOP-92 NSCLC it was -9.28% (active). The growth was -81.1% (active) with NCI-H522 lung, 76.4% in the test with A549/ATCC NSCLC, 38.8% in the test on 786-0 renal and 55.4% in the test on COLO 205 colon.

As for `C/C(=N/OC(=O)N(C)C)c1ccc(Cl)c(Cl)c1`, the growth is 98.2% in the test on NCI-H23 lung; 102% with NCI-H226 lung; 96.1% with NCI-H322M lung; 107% in the test on HOP-62 NSCLC; 107% with NCI-H460 lung; 102% with HOP-92 NSCLC. The growth with A549/ATCC NSCLC was 82.7%; in the test on 786-0 renal it was 103%; in the test with COLO 205 colon it was 111%.

As for `CC(=O)Cc1ccc2c(c1)OCO2`, the growth with NCI-H23 lung was 93.9%; in the test on NCI-H226 lung, 104%; in the test with NCI-H322M lung it was 113%; in the test on HOP-62 NSCLC, 102%; in the test on NCI-H460 lung, 109%; in the test on HOP-92 NSCLC, 110%. In addition, the figures for the growth with A549/ATCC NSCLC, with 786-0 renal and in the test on COLO 205 colon were 96%, 109% and 117%, respectively.

`CNC(=O)O/N=C(\SC)C(=O)N(C)C`: the growth is 93.4% in the test on NCI-H23 lung; 110% with NCI-H226 lung; 111% in the test with NCI-H322M lung; 105% in the test with HOP-62 NSCLC; 107% with NCI-H460 lung; 76.8% with HOP-92 NSCLC. For the same molecule, the growth in the test with A549/ATCC NSCLC was 109%; in the test with 786-0 renal, 105%.

With `CNC(=O)CCl`, the growth was 101% in the test on NCI-H23 lung; 90.9% in the test with NCI-H226 lung; 102% in the test on NCI-H322M lung; 98.5% in the test on HOP-62 NSCLC; 107% in the test on NCI-H460 lung; 93.7% with HOP-92 NSCLC. Further, the growth in the test with NCI-H522 lung was 106%; in the test on A549/ATCC NSCLC it was 96.3%; with COLO 205 colon, 108%.

Regarding `N#CCC(=O)c1ccccc1`, the growth with NCI-H23 lung is 97.7%; with NCI-H226 lung it was 97.9%; in the test on NCI-H322M lung, 96.6%; with HOP-62 NSCLC, 101%; in the test on NCI-H460 lung, 96.9%; in the test on HOP-92 NSCLC, 86.8%. Further, the growth is 102% in the test on NCI-H522 lung, 107% in the test on 786-0 renal and 101% with COLO 205 colon.

For `C#Cc1cccc(Nc2nc(Cl)nc3cc(NC(=O)CF)ccc23)c1`, the growth in the test on NCI-H23 lung is 80.2%; with NCI-H226 lung, 86.6%; with NCI-H322M lung it was 80%; in the test with HOP-62 NSCLC it was 70%; in the test on NCI-H460 lung it was 29.4%; with HOP-92 NSCLC it was 91.1%. In addition, the growth in the test on A549/ATCC NSCLC was 55.4%; with 786-0 renal it was 92.9%; in the test on COLO 205 colon it was 41.8%.

Consider `CC/C(Cc1ccccc1)=C(\c1ccc(OCCN2CCCC2)cc1)c1ccc(OC(=O)NCc2ccccc2)cc1`, for which the growth in the test with NCI-H23 lung is 90.8%; with NCI-H226 lung, 92.1%; in the test with NCI-H322M lung, 84.9%; with HOP-62 NSCLC, 76.7%; in the test with NCI-H460 lung it was -45.2% (active); with HOP-92 NSCLC, 38.6%. Besides, the growth with A549/ATCC NSCLC is 42.4%; in the test on 786-0 renal, 20.7%; in the test with COLO 205 colon it was -66.6% (active).

In the case of `O=c1[nH]c(=O)n(Cl)c(=O)n1Cl`, the growth was 99.2% with NCI-H23 lung; 98.4% and 104% with NCI-H226 lung; 108% and 119% in the test with NCI-H322M lung; 109% and 98.3% with HOP-62 NSCLC; 116% and 109% in the test with NCI-H460 lung; 101% and 91.2% in the test on HOP-92 NSCLC. In addition, the growth in the test with NCI-H522 lung was 101% and 100%; with A549/ATCC NSCLC it was 105% and 112%; with 786-0 renal, 115% and 99.5%; in the test with COLO 205 colon it was 117% and 123%.

For `O=NN1CCCCC1`, the growth in the test on NCI-H23 lung is 104%; in the test on NCI-H226 lung, 109%; with NCI-H322M lung, 128%; in the test with HOP-62 NSCLC, 102%; in the test on NCI-H460 lung it was 116%; in the test on HOP-92 NSCLC it was 110%. Besides, the results for the growth with A549/ATCC NSCLC, with 786-0 renal and in the test with COLO 205 colon were 102%, 103% and 107%, respectively.

As for `O=C(O)C1C(C(=O)O)C2(Cl)C(Cl)=C(Cl)C1(Cl)C2(Cl)Cl` (centres undefined), the growth is 96.8% and 100% with NCI-H23 lung; 98.5% and 114% in the test on NCI-H226 lung; 106% and 117% in the test on NCI-H322M lung; 99.6% and 111% in the test on HOP-62 NSCLC; 101% and 111% in the test with NCI-H460 lung; 94.3% and 94.8% with HOP-92 NSCLC. Besides, the growth in the test on NCI-H522 lung was 97.2% and 123%; in the test on A549/ATCC NSCLC it was 104% and 95.8%; with 786-0 renal, 111% and 99.2%; in the test with COLO 205 colon, 101% and 119%.

On to `Cn1cc(-c2csc(-c3cn(CCCCN4CCOCC4)c4ccc(F)cc34)n2)c2cccnc21`, for which the growth in the test with NCI-H23 lung was 80.3%; with NCI-H226 lung, 60.2%; with NCI-H322M lung it was 84.3%; in the test with HOP-62 NSCLC, 85.6%; in the test on NCI-H460 lung, 93.5%; with HOP-92 NSCLC, 52.8%. Moreover, the growth in the test on NCI-H522 lung was 57.2%; in the test on A549/ATCC NSCLC it was 75.1%; in the test with 786-0 renal it was 63.2%; with COLO 205 colon, 65.9%.

For `CCCC(C)SP(=S)(SC(C)CCC)SC(C)CCC` (centres undefined), the growth is 95.5% with NCI-H23 lung; 88.8% in the test on NCI-H226 lung; 101% with NCI-H322M lung; 101% in the test on HOP-62 NSCLC; 98.9% with NCI-H460 lung; 94.7% in the test with HOP-92 NSCLC. Moreover, the growth is 90.9% in the test on NCI-H522 lung and 98.9% in the test on 786-0 renal.
